Structures can show the parent of a compound that is named as a salt. ± gives the standard deviation of the averaged measurements. Over roughly 2,600 compounds, “MBP+ mature oligodendrocyte number relative to DMSO vehicle control” has its median near -0.34; the highest 2% begin near 13. The full list was thinned out, with the highest values kept by preference.
Each compound was assayed on jimpy (Plp1 jimpy) mouse iPSC-derived oligodendrocyte progenitor cells (assay: MBP+ mature oligodendrocyte number relative to DMSO vehicle control (SDs above negative control mean); higher = more surviving jimpy oligodendrocytes (rescue)). Settings: 10 µM; 3 days.
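Note: 10 µM single dose with 3-day oligodendrocyte differentiation.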

| SMILES | MBP+ mature oligodendrocyte number |
| --- | --- |
| NC(N)=NCc1cccc(I)c1 [m-Iodobenzylguanidine hemisulfate] | 16.6 |
| CCN(CC)CCn1c(=O)c(Cc2ccc(OC)cc2)nc2ccccc21 [Caroverine hydrochloride] | -0.211 |
| Cc1ccc(S(=O)(=O)OCC(=O)Nc2ccc(C(=O)O)c(O)c2)cc1 | 2.29 |
| CC[n+]1c(/C=C/C=C2/N(C)c3ccccc3C2(C)C)sc2ccccc21 | < -4.47 |
| Cc1cc(C(=O)NOCCO)c(Nc2ccc(I)cc2F)n(C)c1=O | -0.892 |
| NCCNS(=O)(=O)c1cccc2c(Cl)cccc12 [A3 hydrochloride] | -2.82 |
| Cn1c(N2CCCCS2(=O)=O)nc(C(=O)NCc2ccc(F)cc2)c(O)c1=O | < -6.7 |
| Cc1nnc(C(=O)NC(C)(C)c2nc(C(=O)NCc3ccc(F)cc3)c(O)c(=O)n2C)o1 [Raltegravir (MK-0518)] | 55.9 |
| O=C(O)c1ccccc1Nc1cccc(C(F)(F)F)c1 [Flufenamic acid] | 1.25 |
| O=C(Nc1cccc(C(F)(F)F)c1)Nc1cc(S(=O)(=O)NC2CC2)ccc1-c1ccsc1 | 18.2 |
| COc1cc(OC)cc(-c2cc3cnc(N)nc3nc2NC(=O)NC(C)(C)C)c1 | -2.43 |
| CC[C@H](NC(=O)c1c(C)c(-c2ccccc2)nc2ccccc12)c1ccccc1 | -1.61 |
| O=C1NC(=O)/C(=C\c2ccc3nccnc3c2)S1 | -0.833 |
| FC(F)(F)c1ccccc1-n1ccnc1 [1-[2-(Trifluoromethyl)phenyl]imidazole] | -0.176 |
| Clc1ccccc1C(c1ccccc1)(c1ccccc1)n1ccnc1 [Clotrimazole] | 15.7 ± 1.2 |
| O=C(NCCO)c1cccc(-c2cc(Nc3ccc(OC(F)(F)F)cc3)ncn2)c1 | -0.394 |
| CC(=O)[C@H]1CC[C@H]2[C@@H]3CC=C4C[C@@H](OS(=O)(=O)O)CC[C@]4(C)[C@H]3CC[C@]12C [Pregnenolone sulfate sodium] | 0.467 |
| O=C1NC(=O)C(=Cc2ccc(-c3ccc(F)cc3)o2)S1 (stereo in doubt) | 0.66 |
| Clc1ccc(C(c2ccc(Cl)cc2)[n+]2ccn(CC(OCc3ccc(Cl)cc3Cl)c3ccc(Cl)cc3Cl)c2)cc1 (stereo not drawn) [Calmidazolium chloride] | < -3.34 |

| SMILES | MBP+ mature oligodendrocyte number |
| --- | --- |
| CC(C)OC(=O)C(C(=O)OC(C)C)=C1SC=CS1 [Malotilate] | 19 |
| CCN(C(=O)c1c(O)c2c(Cl)cccc2n(C)c1=O)c1ccccc1 [Laquinimod] | 1.45 |
| O=C(O)[C@H](CC(=O)N1C[C@H]2CCCC[C@H]2C1)Cc1ccccc1 [Mitiglinide calcium] | -1.54 |
| COc1ccccc1N1CCN(CCN(C(=O)c2ccc(F)cc2)c2ccccn2)CC1 [p-MPPF dihydrochloride] | 6.54 |
| CNCc1ccc(C)c(NC(=O)c2ccc(Nc3nc(-c4ccccc4)c4ccccc4n3)cc2)c1 | < -6.35 |
| Cc1ccc(C(=O)Nc2ccc(S(=O)(=O)O)c3cc(S(=O)(=O)O)cc(S(=O)(=O)O)c23)cc1NC(=O)c1cccc(NC(=O)Nc2cccc(C(=O)Nc3cc(C(=O)Nc4ccc(S(=O)(=O)O)c5cc(S(=O)(=O)O)cc(S(=O)(=O)O)c45)ccc3C)c2)c1 [Suramin sodium salt] | -1.35 |
| Cc1ccc(NC(=O)c2cccc(N(C)C)c2)cc1NC(=O)c1ccc(O)cc1 | 14.6 |
| C[C@]12CC[C@@H]3c4ccc(O)cc4CC[C@H]3[C@@H]1CC[C@@H]2O [beta-Estradiol] | 3.17 |
| C[C@]12CC[C@@H]3c4ccc(O)cc4CC[C@H]3[C@@H]1C[C@@H](O)[C@@H]2O [Estriol] | -0.78 |
| C[C@]12CC[C@@H]3c4ccc(O)cc4CC[C@H]3[C@@H]1CCC2=O [Estrone] | 21.6 ± 26 |
| C[C@]12CC[C@@H]3c4ccc(O)cc4CC[C@H]3[C@@H]1CC[C@@H]2O [Estradiol] | 5.47 |
| Nc1nc2ccc(Cl)cc2n2c(-c3ccccc3)nnc12 | 0.304 |
| Oc1c2ccccc2c2c3c(cccc13)N=N2 | -2.59 ± 1.1 |
| CCCCCCCCCCCCCCCC(=O)OC[C@H](O)[C@H]1OC(=O)C(O)=C1O [L-Ascorbyl 6-palmitate] | -1.84 |
| N[C@@H](Cc1cc(I)c(Oc2cc(I)c(O)c(I)c2)c(I)c1)C(=O)O [L-Thyroxine] | -1.06 |
| N#Cc1ccc(C(c2ccc(C#N)cc2)n2cncn2)cc1 [Letrozole] | 3.69 |
| c1ccc(-c2ccc(C(c3ccccc3)n3ccnc3)cc2)cc1 (stereo not drawn) [Bifonazole] | 52.3 |
| CC(N)(Cc1ccc(O)cc1)C(=O)O (racemic) [DL-alpha-Methyl-p-tyrosine] | 1.37 |
| O=C(/C=C/c1ccc(O)cc1)CC(=O)/C=C/c1ccc(O)cc1 [Bisdemethoxycurcumin] | 0.659 |
